{"source": "PubChem BioAssay AID430", "about": "(Sanford-Burnham Center for Chemical Genomics, 2006)", "note": "Values joined by “and” are separate entries in the source; they are usually repeats but may differ in a detail not shown here. Equal values may be shown once. In all, about 63,000 compounds went through this assay and about 1,100 (1.7%) were called active. Rule as the data show it: active = cytotoxicity above about 50%; inactive = the rest. For the sample, actives were picked, then their nearest neighbours and some compounds at random. Results with a measured potency or affinity are listed apart. A structure can be active in one record and inactive in another."}
{"experiment": "cytotoxicity in HPDE-C7 cells, cell-based, fluorescence, HTS (AID 430);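 also: cells exposed to compound for 48 hours before viability readout; 0% = vehicle and 100% = reference cytotoxic drug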", "conditions": "HPDE-C7 pancreatic duct cells viability, at 10 µM, stronger effect = higher value"}
{"smiles": "O=C(O)c1cccc(Cn2cc(Br)cn2)c1", "cytotoxicity": "-12.3% (inactive)"}
{"smiles": "COC(=O)/C(=C1/Oc2cc(C)oc(=O)c2S1)C(F)(F)F", "cytotoxicity": "76.7% (active)"}
{"smiles": "Cn1cc(/C=N/n2cnc3scc(-c4ccc(Cl)cc4)c3c2=O)c2ccccc21", "cytotoxicity": "89.3% (active)"}
{"smiles": "COc1ccccc1C1C=C(c2ccccc2)Nc2nnnn21", "note": "(stereo unspecified)", "cytotoxicity": "29.6% (inactive)"}
{"smiles": "CCOC(=O)CN(Cc1ccccc1)S(=O)(=O)c1ccc(NC(C)=O)cc1", "cytotoxicity": "-2.7% (inactive)"}
{"smiles": "CCN(CC)c1ccc(NC(=O)c2cccc(OC)c2)c(C)c1", "cytotoxicity": "39.6% (inactive)"}
{"smiles": "Fc1ccc(C2=Nn3c(nnc3-c3n[nH]c4c3CCC4)SC2)cc1", "cytotoxicity": "0.5% (inactive)"}
{"smiles": "CCCn1c(SCC(=O)Nc2ccc3c(c2)OCO3)nc2c1c(=O)n(C)c(=O)n2C", "cytotoxicity": "-4.6% (inactive)"}
{"smiles": "Cc1cc(C(=O)NCCCN2CCOCC2)n(-c2ccccc2)n1", "cytotoxicity": "1.2% (inactive)"}
{"smiles": "CCCOc1ccc(C(=O)NCc2cccnc2)cc1", "cytotoxicity": "-13.2% (inactive)"}
{"smiles": "CC(C)C(NC(=O)OCc1ccccc1)C(=O)NCC(=O)OC(C)(C)C", "note": "(stereo unspecified)", "cytotoxicity": "5.4% (inactive)"}
{"smiles": "Cc1ccc(S(=O)(=O)Cc2ccc(C(=O)N3CCN(c4cc(C)ccc4C)CC3)o2)cc1", "cytotoxicity": "17.5% (inactive)"}
{"smiles": "CSc1cccc(NC(=O)CN(C2CCCCC2)S(C)(=O)=O)c1", "cytotoxicity": "-17.9% (inactive)"}
{"smiles": "O=C(NCCCN1CCOCC1)c1cc2ccccc2oc1=O", "cytotoxicity": "3.1% (inactive)"}
{"smiles": "O=C(NCC(=O)N(c1ccc2c(c1)OCO2)C(C(=O)NC1CCCC1)c1ccncc1)c1ccco1", "note": "(stereo unspecified)", "cytotoxicity": "-5.8% (inactive)"}
{"smiles": "CCN(CC)S(=O)(=O)c1ccc(Nc2cc(C)nc3ncnn23)cc1", "cytotoxicity": "-2.7% (inactive)"}
{"smiles": "Cc1ccc(C2C3CN(C(C)C)CC=C3C(C#N)=C(N)C2(C#N)C#N)cc1", "note": "(stereo unspecified)", "cytotoxicity": "-0.7% (inactive)"}
{"smiles": "O=C(CSc1nc2cc(Cl)ccc2s1)NC(=O)NCc1ccco1", "cytotoxicity": "-4.7% (inactive)"}
{"smiles": "Cc1nc(N)sc1-c1csc(Nc2ccccn2)n1", "cytotoxicity": "-12.4% (inactive)"}
{"smiles": "COc1ccc(C(NC(C)=O)c2ccc3cccnc3c2O)c(OC)c1", "note": "(stereo unspecified)", "cytotoxicity": "11.7% (inactive)"}
{"smiles": "C1=C(CCNc2ncnc3nc[nH]c23)CCCC1", "cytotoxicity": "0% (inactive)"}
{"smiles": "COc1ccc(OC)c(C(c2nnnn2CC2CCCO2)N2CCN(C3CCCC3)CC2)c1", "note": "(stereo unspecified)", "cytotoxicity": "-10.4% (inactive)"}
{"smiles": "O=C(Cn1nnc(-c2cccc(C(F)(F)F)c2)n1)NC1CCCC1", "cytotoxicity": "8.5% (inactive)"}
{"smiles": "COc1ccc(-n2nnnc2SCC(=O)c2cccc(OC)c2)cc1", "cytotoxicity": "6.3% (inactive)"}
{"smiles": "COc1ccc2nc(SCC(N)=O)[nH]c2c1", "cytotoxicity": "-19.2% (inactive)"}
{"smiles": "CCOC(=O)c1c(-c2cccs2)csc1NC(=O)CCCC(=O)O", "cytotoxicity": "8.6% (inactive)"}
{"smiles": "O=C(Oc1cc2oc(=O)c3c(c2cc1Cl)CCCC3)c1ccco1", "cytotoxicity": "-3.8% (inactive)"}
{"smiles": "CC(C)CCn1nc(C(=O)OC(C)C(=O)NC(N)=O)c2ccccc2c1=O", "note": "(stereo unspecified)", "cytotoxicity": "-13.9% (inactive)"}
{"smiles": "CN(C)CCN1C(=O)C(O)=C(C(=O)c2ccco2)C1c1ccccc1F", "note": "(stereo unspecified)", "cytotoxicity": "-4.8% (inactive)"}
{"smiles": "COc1ccc(-c2nnc3n2N=C(c2ccccc2)CS3)cc1OC", "cytotoxicity": "-2.9% (inactive)"}
{"smiles": "Cc1ccc(Nc2nc(CSc3nnnn3-c3ccccc3)cs2)cc1", "cytotoxicity": "32.1% (inactive)"}
{"smiles": "O=C(Nc1ccc(Cl)cn1)c1cccc(F)c1", "cytotoxicity": "53.4% (active)"}
{"smiles": "CC1(C)Cc2c(C#N)c(N3CCN(C(=O)c4ccco4)CC3)nc(-c3ccco3)c2CS1", "cytotoxicity": "51.7% (active)"}
{"smiles": "CCN1CCN(CCNC(=O)c2cn(C(C)c3ccccc3F)nn2)CC1", "note": "(stereo unspecified)", "cytotoxicity": "-5.9% (inactive)"}
{"smiles": "Cc1cccc(C(=O)OCc2cc3ccccc3[nH]c2=O)c1", "cytotoxicity": "8.5% (inactive)"}
{"smiles": "Cc1ccc(NC(=O)Cn2c(=O)n(Cc3ccco3)c(=N)c3c4c(sc32)COC(C)(C)C4)cc1", "cytotoxicity": "24.6% (inactive)"}
{"smiles": "CCC(C)Nc1nc(-c2cccc(OC)c2O)nc2ccccc12", "note": "(stereo unspecified)", "cytotoxicity": "107% (active)"}
{"smiles": "O=S(=O)(NCc1cccs1)c1cccc2cccnc12", "cytotoxicity": "-9.6% (inactive)"}
{"smiles": "c1ccc2oc(SCc3nc4ccccc4s3)nc2c1", "cytotoxicity": "8.6% (inactive)"}
{"smiles": "COC(=O)c1cc2ccsc2n1Cc1nc(-c2ccc(OC)cc2)oc1C", "cytotoxicity": "-7% (inactive)"}
{"smiles": "O=C1c2ccccc2-c2nccnc21", "cytotoxicity": "-15.6% (inactive)"}
{"smiles": "CCn1c(C(O)c2ccccc2)nc2ccccc21", "note": "(stereo unspecified)", "cytotoxicity": "-4.3% (inactive)"}
{"smiles": "O=c1[nH]c(-c2ccc(Cl)cc2)nc2c1cnn2-c1ccccc1", "cytotoxicity": "3.6% (inactive)"}
{"smiles": "O=C(Cc1ccc(Cl)cc1)Nc1ccc(N2CCN(C(=O)c3ccco3)CC2)c(Cl)c1", "cytotoxicity": "19.6% (inactive)"}
{"smiles": "CCSc1nc2c(c(=O)[nH]c(=O)n2C)n1CC(O)COc1ccccc1C", "note": "(stereo unspecified)", "cytotoxicity": "-1.3% (inactive)"}
{"smiles": "O=C(c1ccco1)N1CCN(c2c(-c3ccccc3)c3cc(Cl)ccc3[nH]c2=O)CC1", "cytotoxicity": "83.6% (active)"}
{"smiles": "CN1CC2=Cc3ccccc3OC23Oc2ccccc2C=C3C1", "cytotoxicity": "58.3% (active)"}
{"smiles": "Cc1ccc(C(=O)NC(Cc2c[nH]c3ccccc23)C(=O)O)o1", "note": "(stereo unspecified)", "cytotoxicity": "-0.1% (inactive)"}
{"smiles": "O=C(Cc1cccs1)N1CCCC(c2nc3c(nnn3Cc3ccc(F)cc3)c(=O)[nH]2)C1", "note": "(stereo unspecified)", "cytotoxicity": "3.7% (inactive)"}
{"smiles": "Cn1nc(C(=O)Nc2ccc(S(=O)(=O)N3CCCCC3)cc2)ccc1=O", "cytotoxicity": "-4.3% (inactive)"}
{"smiles": "CC1(C)Cc2c(c(N3CCOCC3)nc3sc(C(=O)N4CCCCC4)c(N)c23)CO1", "cytotoxicity": "-5.3% (inactive)"}
{"smiles": "COc1ccc(-c2nnc3sc(-c4c(OC)cccc4OC)nn23)cc1", "cytotoxicity": "10.9% (inactive)"}
{"smiles": "O=C(COC(=O)C1COc2ccccc2O1)NC(=O)NC1CCCC1", "note": "(stereo unspecified)", "cytotoxicity": "-11.8% (inactive)"}
{"smiles": "CCOC(=O)CSc1nc2cc(C(=O)N3CCC(C(N)=O)CC3)ccc2c(=O)n1-c1ccccc1", "cytotoxicity": "-8.3% (inactive)"}
{"smiles": "Cc1cc(C)c2nc(-c3ccccn3)cc(C(=O)Nc3cc(C)on3)c2c1", "cytotoxicity": "6.6% (inactive)"}
{"smiles": "CCCOc1ccc(S(=O)(=O)NCCN2CCOCC2)c2ccccc12", "cytotoxicity": "-13.1% (inactive)"}
{"smiles": "Cc1cc(-c2ccccc2)nc(N2CCN(c3ccccn3)CC2)n1", "cytotoxicity": "11.2% (inactive)"}
{"smiles": "CCC(C)[C@@H](NC(=O)OC(C)(C)C)c1nnc(S(=O)(=O)Cc2cccc(C)c2)o1", "note": "(stereo partly specified)", "cytotoxicity": "5.7% (inactive)"}
{"smiles": "O=C(NC(O)C(=O)c1cccs1)c1cccnc1", "note": "(stereo unspecified)", "cytotoxicity": "-20.3% (inactive)"}
{"smiles": "CCCCCCOC(=O)C(C#N)c1nc2ccccc2nc1N1CCN(C)CC1", "note": "(stereo unspecified)", "cytotoxicity": "64.2% (active)"}
{"smiles": "COc1cccc(C2CC(=O)Nc3cc4c(cc32)OCCO4)c1OC(C)C", "note": "(stereo unspecified)", "cytotoxicity": "27.3% (inactive)"}
{"smiles": "CCOC(=O)N1CCN(Cc2nc3c(c(=O)[nH]c(=O)n3C)n2Cc2cc(C)ccc2C)CC1", "cytotoxicity": "-12.2% (inactive)"}
{"smiles": "CCOC(=O)CSc1nc(N)cc(=O)[nH]1", "cytotoxicity": "-12% (inactive)"}
{"smiles": "CC(=O)C1=C(C)NC(SCC(=O)c2ccc(Cl)c(Cl)c2)=C(C#N)C1c1ccco1", "note": "(stereo unspecified)", "cytotoxicity": "75.6% (active)"}
{"smiles": "CC(=O)Nc1ccc(NS(=O)(=O)c2ccc(Cl)c(C(=O)O)c2)cc1", "cytotoxicity": "0.9% (inactive)"}
{"smiles": "Cc1cc(C)n(-c2nnc3n2N=C(c2c[nH]c4ccccc24)CS3)n1", "cytotoxicity": "51.3% (active)"}
{"smiles": "O=C(O)c1ccc(Cl)c(S(=O)(=O)NCc2ccco2)c1", "cytotoxicity": "-12.1% (inactive)"}
{"smiles": "COc1cccc(N2CCN(c3ncnc4c3[nH]c3ccc(F)cc34)CC2C)c1", "note": "(stereo unspecified)", "cytotoxicity": "114% (active)"}
{"smiles": "O=C1C(=O)N(Cc2ccco2)C(c2cccc(Cl)c2)/C1=C(\\O)c1ccc2c(c1)OCCO2", "note": "(stereo unspecified)", "cytotoxicity": "3.5% (inactive)"}
{"smiles": "C=C(C)c1cccc(C(C)(C)NC(=O)N2CCOCC2)c1", "cytotoxicity": "7.9% (inactive)"}
{"smiles": "O=S(=O)(c1ccccc1)c1nc(-c2ccccc2)oc1NCc1cccnc1", "cytotoxicity": "-3.2% (inactive)"}
{"smiles": "COc1ccc(/C=N/n2cnnc2SCCO)cc1OC", "cytotoxicity": "-14.1% (inactive)"}
{"smiles": "CCSc1nsc(SCC)c1C(N)=O", "cytotoxicity": "-6.7% (inactive)"}
{"smiles": "Nc1nc(Cl)nc2c1ncn2[C@H]1C[C@H](O)[C@@H](CO)O1", "cytotoxicity": "7.4% (inactive) and 95.9% (active)"}
{"smiles": "Nc1c(S(=O)(=O)c2cccc(Cl)c2)c2nc3ccccc3nc2n1/N=C/c1ccc(O)c(O)c1", "cytotoxicity": "117% (active)"}
{"smiles": "Cn1c(Cn2c(=O)sc3ccccc32)nnc1SCc1ccc(F)cc1", "cytotoxicity": "-3.2% (inactive)"}
{"smiles": "CCCCN1Cc2cc(C(=O)c3cc(F)ccc3O)cnc2NC1=O", "cytotoxicity": "6.2% (inactive)"}
{"smiles": "O=S(=O)(Nc1nnc(-c2ccccc2)s1)c1ccc(Cl)cc1", "cytotoxicity": "8.8% (inactive)"}
{"smiles": "CC(=O)c1cccc(NC(=O)Cc2cccs2)c1", "cytotoxicity": "-5.3% (inactive)"}
{"smiles": "CCC(=O)Nc1ccc(F)c(Cl)c1", "cytotoxicity": "-11.3% (inactive)"}
{"smiles": "CCOc1ccc(NC(=O)c2oc3ccccc3c2NC(=O)C(C)C)cc1", "cytotoxicity": "11.9% (inactive)"}
{"smiles": "CC(C)Nc1nc(-c2ccccc2)nc(-n2ccnc2)n1", "cytotoxicity": "58.3% (active)"}
{"smiles": "Oc1ccccc1-c1cc(-c2cccc(F)c2)n[nH]1", "cytotoxicity": "3.1% (inactive)"}
{"smiles": "O=C(Nc1cccc(NC(=O)N2CCN(c3ccccc3)CC2)c1)N1CCN(c2ccccc2)CC1", "cytotoxicity": "56.3% (active)"}
{"smiles": "COCCOC(=O)c1[nH]c2c(c1C)C(=O)C(C(=O)OC)C(C)C2", "note": "(stereo unspecified)", "cytotoxicity": "-7.3% (inactive)"}
{"smiles": "COc1ccccc1NC(=O)N(Cc1ccco1)Cc1cc2c(C)ccc(C)c2[nH]c1=O", "cytotoxicity": "22.4% (inactive)"}
{"smiles": "COC(=O)Cc1cc(=O)[nH]c(Nc2nc3ccccc3o2)n1", "cytotoxicity": "7.2% (inactive)"}
{"smiles": "CCOCCCN(Cc1cc2cc(C)cc(C)c2[nH]c1=O)C(=O)N(CC)CC", "cytotoxicity": "-8.9% (inactive)"}
{"smiles": "Cc1cccc(N(C(=O)Cn2nnc3ccccc32)C(C(=O)NCc2ccco2)c2ccncc2)c1", "note": "(stereo unspecified)", "cytotoxicity": "5.1% (inactive)"}
{"smiles": "COC(=O)c1cc(OC)c(OC)cc1-n1cnc2cc(OC)c(OC)cc2c1=O", "cytotoxicity": "-9.2% (inactive)"}
{"smiles": "Cc1ccc(S(=O)(=O)C2(S(=O)(=O)c3ccc(C)cc3)CCCC2)cc1", "cytotoxicity": "54.6% (active)"}
{"smiles": "O=C(Nc1ccncc1)c1cccc(F)c1", "cytotoxicity": "-0.4% (inactive)"}
{"smiles": "Cc1cc(SCC#N)n2nc(C)c(-c3ccccc3)c2n1", "cytotoxicity": "-24.7% (inactive)"}
{"smiles": "COc1cc(NCCCC(C)N)c2ncccc2c1", "note": "(stereo unspecified)", "cytotoxicity": "-12.1% (inactive)"}
{"smiles": "COc1cc2c(C#N)c(N3CCOCC3)nc(N)c2c(N)n1", "cytotoxicity": "37.5% (inactive)"}
{"smiles": "COc1ccc(O)c(-c2cc(-c3cccs3)[nH]n2)c1", "cytotoxicity": "26.9% (inactive)"}
{"smiles": "CCOC(=O)C1CCCN(CC(=O)NC2=Nc3ccccc3N=C(C)C2c2ccccc2)C1", "note": "(stereo unspecified)", "cytotoxicity": "3.8% (inactive)"}
{"smiles": "Cc1nnc(SCc2ccc(F)cc2)s1", "cytotoxicity": "105% (active)"}
{"smiles": "Cc1ccc(Nc2nc(C)c(CCC(C)C)c(=O)[nH]2)cc1", "cytotoxicity": "7.1% (inactive)"}
{"smiles": "COc1cc(NC(=O)Nc2ccccc2)c(OC)cc1NC(=O)CN1CCCCC1", "cytotoxicity": "6.1% (inactive)"}
{"smiles": "CCC(=O)N1CCc2cc(Br)cc(S(=O)(=O)N3CCCCCC3)c21", "cytotoxicity": "-12.2% (inactive)"}
